Screening results as filed in PubChem BioAssay.
D3 ag – activates the human D3 dopamine receptor; D3R DiscoveRx beta-arrestin cells, luminescence, 90 min; 410,000 tested, 0.58% active; max activation, %; in the data active means max activation above about 30%
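Agonist mode: compounds and dopamine controls were applied to plated cells for 90 min at 37 degrees C after an overnight attachment at 1500 cells/well. Luminescent read-out followed 30 - 60 minutes at room temperature with DiscoveRx detection reagent.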
BRCA1 expr up – activators of BRCA1 expression. 380,000 tested, 1.1% active. MCF7-BRCA1-FFLuc reporter, luminescence, 48 h; response scale: scaled: vehicle 0%, 10 µM genistein 100%. AID 624202. Potency, µM (doses to about 46.1 µM), actives largely listed as activators; further: nearly all actives have a fitted effect of over 80% in size
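MCF7-BRCA1-FFLuc, 2000 cells/well; 2 h attach, 37 °C/5% CO2; compound 48 h; luciferase substrate 15 min; luminescence end-point. Norm. to genistein 10 microM max activation and DMSO; concentration-response curves fitted.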
B2AR arrestin – beta2AR (human) beta-arrestin recruitment activity | AID 492947 | P07550 | 330,000 tested, 0.02% active | beta-arrestin recruitment to beta2AR, cell-based reporter | Potency, µM (highest dose often 46.1 µM), usual class: activators; further: nearly all actives have a fitted effect of over 65% in size
Target sequence (P07550 whole entry, looked up): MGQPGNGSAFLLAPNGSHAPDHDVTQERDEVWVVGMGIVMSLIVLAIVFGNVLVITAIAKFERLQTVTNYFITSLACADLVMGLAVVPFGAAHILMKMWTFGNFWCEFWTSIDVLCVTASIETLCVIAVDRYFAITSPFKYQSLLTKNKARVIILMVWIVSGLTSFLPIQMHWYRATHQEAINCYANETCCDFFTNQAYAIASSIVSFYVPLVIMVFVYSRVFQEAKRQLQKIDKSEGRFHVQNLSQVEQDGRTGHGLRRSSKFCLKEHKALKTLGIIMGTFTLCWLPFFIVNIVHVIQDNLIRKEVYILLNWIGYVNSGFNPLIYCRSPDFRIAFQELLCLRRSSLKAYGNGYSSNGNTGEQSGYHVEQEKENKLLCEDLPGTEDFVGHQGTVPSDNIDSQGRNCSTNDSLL
RGS4 inhibitor – inhibitors of human regulator of G protein signaling 4 | P49798 | Potency, µM (doses to about 114 µM), most hits filed as inhibitors | Transcreener GDP fluorescence polarization, RGS4-accelerated GTP hydrolysis | 390,000 tested, 0.039% active; further: nearly all actives have a fitted effect of over 75% in size
Target sequence (P49798 whole entry, looked up): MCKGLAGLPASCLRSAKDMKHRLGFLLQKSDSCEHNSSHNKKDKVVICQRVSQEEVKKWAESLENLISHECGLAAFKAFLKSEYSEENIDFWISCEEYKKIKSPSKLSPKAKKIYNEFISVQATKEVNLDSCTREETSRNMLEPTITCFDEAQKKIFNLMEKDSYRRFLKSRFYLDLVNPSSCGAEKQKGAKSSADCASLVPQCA
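MLSMR compounds (23 nl, pin-transferred) preincubated 10 min at room temperature with a 500nM (2x) first reagent, then RGS4 at 900nM (2x) plus Transcreener GDP mix added; fluorescence polarization (620/688 nm) read before and after 90 min at 30 °C.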
PTHR1 ag – activates the human parathyroid hormone receptor PTHR1. 410,000 tested, 0.075% active. HEK293 GP2 PTHR1 cells, GloSensor cAMP luminescence, 1 h. Q03431. AID 743266. Potency, µM (highest dose often 115 µM), hits mostly activators; further: nearly all actives have a fitted effect of over 55% in size
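HEK-293-derived GP2 cells expressing PTHR1 and a GloSensor cAMP reporter, 3,000/well, plated overnight, given luciferin plus IBMX (each 0.5 mM as added) for 1 h at 37 °C, then compound for 1 h at 37 °C. Luminescence was read after 15 min at room temperature.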
DRD3 antagonist – D3 dopamine receptor (human) antagonism. max response, negative = inhibition, %. 360,000 tested, 2.5% active. D3R cells, DiscoveRx beta-arrestin luminescence, antagonist mode; active compounds read low; in the data active means max response below about -50%; inconclusive means no clear call, values can overlap the other calls
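Cells plated overnight at 1500 cells/well, then exposed to library compounds with dopamine controls for 90 minutes at 37 degrees C. DiscoveRx reagent added for 30–60 minutes at room temperature; luminescence read, quantitative HTS format.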
A number is an active result; - = inactive; ? = inconclusive; . = no result given; [ ] = remark or other dose. Compounds with a hit are over-represented: about 3.7% of the library has one in this group of screens. Unless noted, the call rests on the fitted dose curve; in most records, active means well fitted curve in the direction sought with a large enough effect; inconclusive means small, poorly fitted or top-dose-only effect, or another doubt; inactive means no such curve, though single readings can be large; an effect the other way counts as inactive or inconclusive.

SMILES | D3 ag | BRCA1 expr up | B2AR arrestin | RGS4 inhibitor | PTHR1 ag | DRD3 antagonist
O=C(NCCc1ccccc1)c1noc2c1CCc1ccccc1-2 | - | ? | - | - | - | -
C#CC(=O)N(c1ccc(OC)c(OC)c1)C(C(=O)NC1CCCC1)c1cccs1 (stereo not given) | - | - | - | - | - | -72
CCCC(=O)Nc1ccc2oc(-c3cncc(Br)c3)nc2c1 | - | 3.16µM | - | - | - | -
CC(C)(C)S(=O)N1Cc2ccc(CO)cc2[C@@H]1CCO (stereo not given in full) | - | - | . | - | - | -
Brc1cccc(CN2CCN(c3ncccn3)CC2)c1 | - | - | - | - | - | -
COc1ccccc1N(Cc1cc2cccc(C)c2[nH]c1=O)C(=O)c1cccc(Cl)c1 | - | . | . | - | - | .
CC[N+](C)(C)c1ccc(/C=C/c2ccc3ccccc3n2)cc1 | . | - | . | . | . | .
COc1ccc(C2N=C(N)Nc3nc4ccccc4n32)cc1 (stereo not given) | - | . | . | - | 50.1µM | .
C/C(=N/NC(=O)c1cc2ccccc2cc1O)C1C(=O)c2ccccc2C1=O | - | - | - | - | - | -56
CCCN(CCC)CCc1cccc2c1CC(=O)N2 | 81 | . | . | - | . | .
Cc1cc(C)cc(NC(=O)C2CCN(S(=O)(=O)c3ccc4c(c3)oc(=O)n4C)CC2)c1 | - | - | . | - | - | .
O=[N+]([O-])c1ccc(S(=O)(=O)NN=Cc2ccc(Cl)c(Cl)c2)cc1 | - | - | . | ? | - | -51
Cc1ccccc1CN1CCN(C/C=C/c2ccccc2)CC1 | - | - | - | - | - | -191.9
Cc1oc2cc3oc(=O)c(CCC(=O)NC4CC4)c(C)c3cc2c1C | 79.5 | 6.31µM | - | - | - | -
CC(/C=N/n1c(-c2ccc(Cl)cc2)n[nH]c1=S)=C\c1ccco1 | - | - | - | - | - | -
COc1cccc(N2CCN(c3ncnc4c3c(-c3ccccc3)cn4-c3ccc(F)cc3)CC2)c1 | - | . | . | - | - | .
O=C(C1CCOCC1)N1CCCC(N2CCN(c3ccc(F)cc3)CC2)C1 (stereo not given) | - | - | - | - | - | -
Nc1ccccc1C#Cc1ccccc1 | - | 11µM | - | - | - | -
C[C@H]1O[C@H](O[C@H]2[C@H](O)[C@@H](O)[C@@H](O[C@H]3[C@H](O)[C@@H](O)[C@H](O)O[C@@H]3CO)O[C@@H]2CO)[C@H](O)[C@@H](O)[C@@H]1N[C@H]1C=C(CO)[C@@H](O)[C@H](O)[C@H]1O | - | . | . | . | . | .
CC(C)CNC(=O)C1(C)CCCN1C(=O)C(C)(C)Oc1ccc(Cl)cc1 (stereo not given) | - | - | . | . | - | -100.4
COc1cccc(-c2cnc(C(O)c3ccc(Cl)c(Cl)c3)[nH]2)c1 (stereo not given) | - | - | . | . | - | -
COc1ccc(C(=O)N2CCc3ccccc32)cc1 | - | 11µM | - | - | - | -
COc1ccc(Cc2nc(-c3ccccn3)no2)cc1 | - | ? | - | - | - | -
C=CCn1cccc(C(=O)Nc2ccc(C)cc2)c1=O | - | ? | - | - | - | -
Cc1cc(C)c(NC(=O)Cn2nnc(C(=O)NCc3ccc4c(c3)OCO4)c2N)c(C)c1 | - | - | - | - | - | -
SMILES | D3 ag | BRCA1 expr up | B2AR arrestin | RGS4 inhibitor | PTHR1 ag | DRD3 antagonist
O=C(c1cc2cc3ccc(Cl)cc3nc2o1)N1CCCCCC1 | - | 2.24µM | - | - | - | -
COC(=O)Cc1cc(=O)n2[nH]c(C)cc2n1 | - | - | - | ? | - | -51.9
COc1cccc(C(c2nnnn2C(C)(C)C)N2CCN(C/C=C/c3ccccc3)CC2)c1OC (stereo not given) | - | - | . | . | - | -102
COc1cccc(NC(=O)Nc2ccc(Br)cn2)c1 | 49 | 11µM | - | - | - | -
N#CC1(CCCN2CCCCC2)c2ccccc2CCc2ccccc21 | - | - | . | - | - | -93
COc1ccc(-c2csc(-c3cccnc3)n2)cc1C | - | 13µM | - | - | - | -
O=C(Nc1ccc([N+](=O)[O-])cn1)C1CC1 | - | - | - | - | - | -
NNC(=O)CN1C(c2ccc(Cl)cc2)=Nc2ccc(Br)cc2C1c1ccccc1 (stereo not given) | - | - | - | - | - | -59
O=C(CSc1nc2ccccc2[nH]1)N1CCCCC1 | - | ? | - | - | - | -96
Cc1ccccc1NC(=O)Cc1nc(COC(=O)c2ccc(S(C)(=O)=O)c([N+](=O)[O-])c2)cs1 | - | - | - | - | - | -72.8
CC1(C)Oc2ccc(C(=O)NN)cc2NC1=O | - | - | - | - | - | -
CC(C)C[C@H]1COCCS(=O)(=O)N1Cc1ccccc1F | 42 | - | . | - | - | -
Cc1cc(C(=O)CSc2n[nH]c(N)n2)c(C)n1-c1ccc(F)cc1 | - | - | - | - | - | -
O=C(/C=C/c1cccc([N+](=O)[O-])c1)NC(=S)Nc1ccc(CN2CCOCC2)cc1 | - | - | - | - | - | -58
CCC(=O)Nc1ccc2c(c1)nc(CCN1CCN(c3ccccc3)CC1)n2C | - | - | - | - | - | -62.5
Cn1cccc1/C=N/n1c(-c2ccccc2)n[nH]c1=S | - | - | - | - | - | -98
CC(C)(C)NC(=O)c1ccc(COc2ccccc2Br)o1 | - | - | - | - | - | -
CCOC(=O)c1ccc(NC(=O)Cn2nnc3ccccc32)cc1 | - | 4µM | - | - | - | -
c1ccc(-c2ccc(OCCCn3cncn3)cc2)cc1 | - | 11µM | - | -[11.4 µM] | - | -
Cc1[nH]c2ccccc2c1C(=O)C(=O)NCc1ccco1 | - | - | - | -[11.4 µM] | - | -
CN(Cc1ccccc1)C(=O)c1ccc(NC(=O)Cc2cccc(NC(=O)C3CCCN(C(=O)C4CCC4)C3)c2)cc1 (stereo not given) | - | - | - | - | - | -
COC(=O)c1ccc(NC(=O)c2cn(-c3ccccc3)nc2-c2ccncc2)cc1 | - | - | - | ? | - | -67.2
Cc1ccc(C(=O)Nc2cccc(N(C)S(C)(=O)=O)c2)cc1S(=O)(=O)Nc1ccccc1 | 44 | - | - | - | - | -
COc1ccc(C(C)(O)c2nc(-c3ccoc3)cs2)cc1 (stereo not given) | - | - | . | . | - | -
CCOc1ccc(-c2cc3c(=O)n(Cc4nc(-c5ccc(OC(C)C)cc5)oc4C)ccn3n2)cc1Cl | - | - | . | - | - | .
SMILES | D3 ag | BRCA1 expr up | B2AR arrestin | RGS4 inhibitor | PTHR1 ag | DRD3 antagonist
Cc1cc2c(cc1C)NC(=O)CC(c1ccccc1)=N2 | - | 3.16µM | . | - | - | -
CC1CCN(CCCNS(=O)(=O)c2ccc3c(c2)CCN3C(=O)C2CC2)CC1 | - | - | - | - | - | -
CCc1ccccc1NC(=O)c1cc(S(=O)(=O)N2CCC(C)CC2)cn1C | 62 | - | . | - | - | .
Cc1nc(Nc2ccccc2)sc1C(=O)c1ccccc1 | - | 10µM | - | - | - | -
COc1cc(NC(=O)C(C)Oc2ccccc2)c(OC)cc1NC(=O)c1ccccc1 (stereo not given) | 36 | - | - | - | - | -
CCc1ccc(OCCCCN(C)Cc2ccccc2)cc1 | - | - | - | - | - | -71
